Source: the supplement of paper PMC6555819

Legend:
Assay in all cases: PBM binding z-score (relative to random genomic background probes); higher = stronger binding; sequences stand for … in GC…GCGATTGACAGCGTAGAATGAAGG
[1] = tested on: PPARg:RXRa DBDmut IVT, anti-RXR (DBD mutation: RXRa K156A/R161A, NR concentration 270 nM, RXRa partner concentration 90 nM)
Summary of the method: (§1)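 Custom Agilent 4×180K protein-binding microarrays carried double-stranded probes. Their 34-nt variable regions held direct-repeat seeds, single-nucleotide variants, half-site ablations and random human genomic background sequences. Arrays were incubated 1 h with ligand-free nuclear receptor dimers in PBS pH 7.4, 2% milk, 0.02% Triton X-100, 1 mM DTT, 0.2 mg/mL BSA and 0.4 mg/ml salmon testes DNA. Antibodies against each partner (one per run) detected binding, and scanned fluorescence was regression-normalized. Binding z-scores use random background probes as reference.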

[2] = tested on: PPARg:RXRa IVT, anti-PPARg (NR concentration 270 nM, RXRa partner concentration 90 nM)
Summary of the method: as §1

[3] = tested on: PPARg DBDmut:RXRa IVT, anti-PPARg (DBD mutation: PPARg1 K132A/R137A, NR concentration 270 nM, RXRa partner concentration 90 nM)
Summary of the method: as §1

[4] = tested on: PPARg DBDmut IVT, anti-PPARg (DBD mutation: PPARg1 K132A/R137A, NR concentration 270 nM)
Summary of the method: as §1

[5] = tested on: PPARg homodimer (NR concentration 180 nM)
Summary of the method: as §1

[6] = tested on: PXR:RXRa (NR concentration 270 nM, RXRa partner concentration 90 nM)
Summary of the method: as §1

[7] = tested on: PXR homodimer (NR concentration 270 nM)
Summary of the method: as §1

[8] = tested on: RARa:RXR (NR concentration 270 nM, RXRa partner concentration 90 nM)
Summary of the method: as §1

[9] = tested on: RARa homodimer (NR concentration 270 nM)
Summary of the method: as §1

[10] = tested on: RARb:RXRa (NR concentration 270 nM, RXRa partner concentration 90 nM)
Summary of the method: as §1

[11] = tested on: RARb homodimer (NR concentration 270 nM)
Summary of the method: as §1

[12] = tested on: RARg:RXRa (NR concentration 270 nM, RXRa partner concentration 90 nM)
Summary of the method: as §1

[13] = tested on: RARg homodimer (NR concentration 270 nM)
Summary of the method: as §1

[14] = tested on: RXRa DBDmut IVT, anti-RXR (DBD mutation: RXRa K156A/R161A, NR concentration 90 nM)
Summary of the method: as §1

[15] = tested on: RXRa homodimer (NR concentration 180 nM)
Summary of the method: as §1

[16] = tested on: THRa:RXRa (NR concentration 90 nM, RXRa partner concentration 90 nM)
Summary of the method: as §1

[17] = tested on: THRa homodimer (NR concentration 90 nM)
Summary of the method: as §1

[18] = tested on: VDR homodimer (NR concentration 270 nM)
Summary of the method: as §1

Sequence	PBM binding z-score [1]	PBM binding z-score [2]	PBM binding z-score [3]	PBM binding z-score [4]	PBM binding z-score [5]	PBM binding z-score [6]	PBM binding z-score [7]	PBM binding z-score [8]	PBM binding z-score [9]	PBM binding z-score [10]	PBM binding z-score [11]	PBM binding z-score [12]	PBM binding z-score [13]	PBM binding z-score [14]	PBM binding z-score [15]	PBM binding z-score [16]	PBM binding z-score [17]	PBM binding z-score [18]
CATGCTAGGTCATGGTCAGCTAATCTACAGTATG	3.61	3.51	0.62	0.712	1.58	1.4	-0.662	2.58	0.163	3.92	3.06	3.95	4.67	1.74	3.06	2.87	1.06	0.15
CCTGCTAGGTCATTGTCAGCTAATCTACAGTATG	4.13	3.2	0.372	0.337	0.865	1.12	-0.0805	1.77	0.00948	3.55	2.45	3.06	3.95	2.93	1.9	2.61	0.862	1.14
ACTCGGAGGACAAAGGTTAGAGCTACGCCAGTGA	0.161	1.72	-0.577	-0.0683	1.1	0.7	0.168	1.46	0.397	2.23	1.89	2.94	1.93	0.75	1.7	1.76	-0.114	0.17
CCGACTGGGGCAAAGGTTTCCATACTCAGTACGA	5.1	4.87	-0.186	-0.49	0.0767	-0.0306	-0.339	0.0342	-0.339	0.737	0.438	0.385	0.445	0.213	0.448	-0.0772	-0.282	-0.026
TCTTGTAGATCAGCAAGTTAAGAAAGCTGGCCAA	1.5	0.0775	0.0136	-0.449	-0.907	-0.095	-0.549	-0.2	-0.451	-0.472	-0.5	-0.41	-0.827	0.54	-0.136	-0.47	-1.04	-0.456
ATCTCAAGGTAAAAGTTCAGTGAATCCCGAGGAT	-0.133	1.48	0.958	1.4	0.853	2.03	1.43	2.15	0.0495	2.62	2.4	2.29	1.96	0.614	2.21	1.94	0.529	1.28
TCTTGTAGATCAAACGTTAAGAAAGCCGAAGCCT	2.23	0.376	0.781	0.516	-0.0553	0.00909	-0.155	0.0712	-0.409	-0.19	-0.779	-0.146	-0.238	0.749	0.138	-0.412	-0.567	-0.573
GCAGACAGGTGAAACGCAGGTAAGTCAGGGTGGC	0.702	0.327	-0.327	-0.89	-0.504	-0.471	-0.705	0.101	-0.533	0.61	0.216	0.37	0.249	-0.846	0.479	0.9	-0.575	-0.728
ACGAGCAGGCCAAGGGTCACTCAAGATTAGTCCG	0.294	2.7	-0.273	-0.61	1.76	3.15	-0.226	4.01	0.319	3.69	3.96	4.21	4	0.0917	4.07	2.69	0.262	0.916
ATACCAAGGTGATCGTGAGGTCGTCGATACTAAC	0.722	1.25	0.727	0.964	0.798	2.36	0.524	1.84	0.592	1.3	1.61	2.45	0.868	0.301	1.56	3.52	2.54	1.95
TAGCCTAGGTCATTAAGGGGCCAGTATAGAAAGC	1.56	2.58	0.422	0.198	0.937	1.36	-0.202	2.18	0.00876	3.64	3.1	5.12	3.99	1.36	2.52	2.9	0.623	0.937
ATCTCTCGGTAAGACTCAGTTCAGTGAAGAACGC	0.0945	0.262	0.647	0.946	1.35	1.2	1.82	0.858	1.21	0.565	1.05	0.265	0.481	0.833	0.224	0.746	1.17	2.06
ACTATTAGTTGACTTTGGGCAACCGATACGACGC	-0.00927	0.141	1.83	1.67	0.55	0.0456	0.199	0.481	0.975	0.454	0.274	0.43	0.635	0.79	0.476	0.55	0.0342	0.298
GCGACTGGGGCATTAGCAGGTTACCATAACTTAA	3.92	2.83	-0.21	-0.476	0.463	-0.152	-0.13	0.182	-0.164	0.559	0.877	0.345	0.226	0.29	0.0797	0.892	0.101	-0.236
